Data reported in PubChem BioAssay AID1345085 (National Center for Advancing Translational Sciences (NCATS), 2018).
Results filed as inconclusive are left out. Values without a mark were called inactive. Activity calls are given as the source filed them. The call rests on the fitted dose curve; in most records, active means well fitted cell-killing curve with a large enough effect; inconclusive means small, poorly fitted or top-dose-only effect, or effect the other way; inactive means no such curve, though single readings can be large or run the other way.

System: HeLa
Assay: Confirmatory qHTS for gynecologic anti-cancer compounds from libraries of approved drugs and bioactive compounds; further: nearly all actives have a fitted effect of over 55% in size
Conditions: gynecologic cancer cell panel viability, ATPlite luminescence, 48 h; series mostly up to 57.6 µM
Summary of the method: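 Cells (1,000/well) were plated, left 16 h at 37 C/5% CO2, then given compound at 11 concentrations (1:3) from 57.5 uM to 0.977 nM for 48 h. ATPlite luminescence after 15 min at room temperature gave IC50 values.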
On the % scale 0 is the no-effect control and ±100 the full control effect; potency means the concentration at half of the fitted maximal effect.

Structure (SMILES)	activity change, negative = viability loss	Potency
Cc1cnc(CNC(=O)c2c(=O)c3ccc(N4CCCN(C)CC4)nc3n3c2sc2ccccc23)cn1	-3.33% [at 10.7 µM]	–
Cc1cc(SCc2sc(-c3ccc(C(F)(F)F)cc3)nc2C)ccc1OCC(=O)O	–	inactive
CCCCc1oc2ccccc2c1C(=O)c1cc(I)c(OCCN(CC)CC)c(I)c1	–	50.1 µM (active)
Cn1cnc2c(F)c(Nc3ccc(Br)cc3F)c(C(=O)NOCCO)cc21	–	inactive
CCCCN(CCCC)C(=O)CN1C[C@H](c2ccc3c(c2)OCO3)[C@@H](C(=O)O)[C@@H]1c1ccc(OC)cc1	–	inactive
CC[C@]1(O)C[C@H]2CN(CCc3c([nH]c4ccccc34)[C@@](C(=O)OC)(c3cc4c(cc3OC)N(C=O)[C@H]3[C@@](O)(C(=O)OC)[C@H](OC(C)=O)[C@]5(CC)C=CCN6CC[C@]43[C@@H]65)C2)C1	–	0.273 µM (active)
CN(c1nccc(=O)[nH]1)C1CCN(c2nc3ccccc3n2Cc2ccc(F)cc2)CC1	–	inactive
O=C(Nc1cccnc1)N1CCC(Cc2cccc(Oc3ccc(C(F)(F)F)cn3)c2)CC1	–	3.85 µM (active)
Cc1cc(Nc2cc(N3CCN(C)CC3)nc(Sc3ccc(NC(=O)C4CC4)cc3)n2)n[nH]1	–	1.09 µM (active)
Cc1cc(Nc2nc(N[C@@H](C)c3ccc(F)cc3)c(C#N)cc2F)n[nH]1	–	1.09 µM (active)
C=CC(=O)Nc1cccc(Oc2nc(Nc3ccc(N4CCN(C)CC4)cc3)ncc2Cl)c1	–	6.85 µM (active)
Cc1ccc(C(N)=O)cc1Nc1nccc(-c2cn(C(C)C)c3cnccc23)n1	–	7.69 µM (active)
CCc1cccc(CC)c1NC(=O)N1Cc2[nH]nc(NC(=O)c3ccc(N4CCN(C)CC4)cc3)c2C1	–	1.53 µM (active)
Nc1nc(Cl)nc2c1ncn2C1OC(CO)C(O)C1F (configuration not stated)	–	inactive
Nc1ccc(-c2ccc3ncc4ccc(=O)n(-c5cccc(C(F)(F)F)c5)c4c3c2)cn1	–	0.385 µM (active)
OC[C@H]1O[C@@H](n2cnc3c(=S)nc[nH]c32)[C@H](O)[C@@H]1O	–	4.32 µM (active)
CC[C@]1(O)C[C@@H]2CN(CCc3c([nH]c4ccccc34)[C@@](C(=O)OC)(c3cc4c(cc3OC)N(C)[C@H]3[C@@](O)(C(=O)OC)[C@H](OC(C)=O)[C@]5(CC)C=CCN6CC[C@]43[C@@H]65)C2)C1	–	0.122 µM (active)
CN(C[C@@H]1COCCO1)S(=O)(=O)Nc1ccc2ccc3ncc(-c4cnn(C)c4)cc3c(=O)c2c1	–	5.44 µM (active)
CN1CCN(Cc2ccc(NC(=O)Nc3ccc(Oc4cc(NC(=O)C5CC5)ncn4)cc3)cc2C(F)(F)F)CC1	–	0.306 µM (active)

Structure (SMILES)	activity change, negative = viability loss	Potency
CCc1c2c(nc3ccc(OC(=O)N4CCC(N5CCCCC5)CC4)cc13)-c1cc3c(c(=O)n1C2)COC(=O)[C@]3(O)CC	–	inactive
Cn1c(=O)c(-c2c(Cl)cccc2Cl)cc2cnc(Nc3cccc(C(=O)O)c3)nc21	–	2.43 µM (active)
CN(C)CC/C=C1\c2ccccc2COc2ccccc21	–	inactive
O=C(NOCC1CC1)c1ccc(F)c(F)c1Nc1ccc(I)cc1Cl	–	9.68 µM (active)
CNCc1ccc(-c2[nH]c3cc(F)cc4c3c2CCNC4=O)cc1	–	inactive
S=c1nc[nH]c2nc[nH]c12	–	3.43 µM (active)
CN1C(=O)C(Cc2c[nH]c3ccccc23)NC1=S (configuration not stated)	–	inactive
Cc1ccc(C(=O)Nc2cccc(C(F)(F)F)c2)cc1-c1ccc2nc(NCCN3CCOCC3)ncc2c1	–	7.69 µM (active)
Nc1nccc(Oc2ccc(NC(=O)c3c[nH]cc(-c4ccc(F)cc4)c3=O)cc2F)c1Cl	–	6.85 µM (active)
CCN[C@H]1C[C@H](C)S(=O)(=O)c2sc(S(N)(=O)=O)cc21	–	inactive
O=C1N(c2ccccc2)c2ccccc2C1(Cc1ccncc1)Cc1ccncc1	–	inactive
C#C[C@]1(O)CC[C@H]2[C@@H]3CCC4=CC(=O)CC[C@@H]4[C@H]3CC[C@@]21CC	–	3.85 µM (active)
CCC1C(=O)N(C)c2cnc(Nc3ccc(C(=O)NC4CCN(C)CC4)cc3OC)nc2N1C1CCCC1 (configuration not stated)	–	0.0049 µM (active)
Nc1ccccc1NC(=O)c1ccc(CNC(=O)OCc2cccnc2)cc1	–	4.32 µM (active)
OCc1ccc(-c2ccc(-c3ccc(CO)s3)o2)s1	–	inactive
Nc1ncnc2c1ncn2[C@@H]1O[C@H](CO)C[C@H]1O	–	inactive
CCN1CCN(Cc2ccc(Nc3ncc(F)c(-c4cc(F)c5nc(C)n(C(C)C)c5c4)n3)nc2)CC1	–	17.2 µM (active)
CCCCc1nc2cc(/C=C/C(=O)NO)ccc2n1CCN(CC)CC	–	1.72 µM (active)
